From PubChem BioAssay
C2C12 statin: protects C2C12 myotubes from simvastatin toxicity | ATP luminescence, 48 h; scaled: DMSO 0, geranylgeraniol control 100 | rescue of ATP level, % at 7.49 µM | hit rate 0.78% among 330,000 | AID 602340;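 active = mean ATP rescue above about 67%, or every replicate alone reaching that limit, limit read from the data, passing the limit was not always enough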;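 also: myotubes were challenged with 10 µM simvastatin during compound exposure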
MITF act: activators of MITF-driven TRPM1 promoter activity in SK-MEL-5 cells; SK-MEL-5 TRPM1-promoter luciferase, 24 h; % of positive control, neutral wells = 0; activation, % at 12.5 µM; hit rate 0.75% among 300,000; AID 588334;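 active = mean activation of at least 80% with every replicate also reaching 80%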;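 also: 0% = neutral control wells and 100% = parthenolide positive control wells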
Wnt act: Wnt/beta-catenin pathway activation; hit rate 1.2% among 300,000; activation, % at 9.35 µM; Wnt/beta-catenin reporter cell assay, activator, plate reader; in the data active = activation above about 30%, passing the limit was not always enough;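 also: 0% = neutral control wells and 100% = positive control wells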
GAA850 FXN act: increases GAA850 frataxin promoter reporter activity | HEK293 lucGAA850 FXN promoter luciferase reporter, 24 h; percent of 10 µM SAHA response | activation, % at 6 µM | hit rate 0.56% among 360,000 | AID 540364;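 active = activation above the average of all compounds screened plus 3 SD, cutoff fixed separately per campaign, cut at about 7.5% in these data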;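 also: 0% = DMSO wells and 100% = 10 µM SAHA wells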
esBAF inh: inhibitors of esBAF chromatin remodeling in mouse ES cells; Bmi1-luciferase knock-in reporter, 24 h; 100% = twice the neutral-well signal; reporter increase, % at 12.5 µM; hit rate 2% among 350,000; in the data active = activation above about 40%;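 also: 0% = median of the plate's neutral control wells and 100% = double that signal; a rise in the Bmi1 reporter signal indicates esBAF inhibition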
Numbers without * were called inactive; ? = inconclusive; . = no result given. This is a sample that favours compounds with a hit; in the whole collection about 3.3% have one here.

SMILES	C2C12 statin	MITF act	Wnt act	GAA850 FXN act	esBAF inh
COc1ccc(-c2coc3cc(OC)cc(O)c3c2=O)cc1	.	96*	.	1	.
Cc1ccc(S(=O)(=O)Nc2ccc3c(c2)C(=O)N([C@H](C)CO)C[C@@H](C)[C@H](CN(C)Cc2ccc(Cl)c(Cl)c2)O3)cc1	75*	.	.	.	3
C[C@@H]1CN([C@@H](C)CO)C(=O)c2cc(NC(=O)Cc3ccccc3)ccc2O[C@@H](C)CCCCO[C@H]1CN(C)C(=O)C1CCCCC1	?	.	.	.	2
CCCN(C)C[C@@H]1OCCCC[C@@H](C)Oc2ccc(NS(=O)(=O)c3cn(C)cn3)cc2C(=O)N([C@@H](C)CO)C[C@@H]1C	8	.	.	.	0
COc1ccc(-c2cnc3c(c2)C(=O)N([C@H](C)CO)C[C@H](C)[C@H](CN(C)Cc2cccc(C)c2)O3)cc1	10	.	.	.	-6
CCNC(=O)C[C@@H]1CC[C@H]2[C@@H](COc3ccc(NC(=O)Nc4ccccc4F)cc3C(=O)N2C)O1	3	.	.	.	3
COc1cccc(S(=O)(=O)Nc2ccc3c(c2)C(=O)N(C)C[C@H](OC)[C@H](C)CN[C@H](C)CO3)c1	15	.	.	.	6
O=[N+]([O-])c1ccccc1COc1ccc(Cl)c2cccnc12	21	6	41*	5	-42
C[C@@H]1CN([C@@H](C)CO)C(=O)CCCn2nncc2CO[C@@H]1CN(C)Cc1cccnc1	-6	.	.	.	1
CS(=O)(=O)N1CCN(c2ccc(NC(=O)c3ccc(Br)o3)cc2)CC1	-19	?	57*	2	29
N/C(=N\OC(=O)c1cccc(F)c1)c1cccc([N+](=O)[O-])c1	13	.	-2	2	61*
COc1cc(/C=C2\SC(=S)N(Nc3ccccc3)C2=O)ccc1O	.	?	?	3	.
C[C@H](CO)N1C[C@H](C)[C@H](CN(C)C(=O)Nc2ccc(C(F)(F)F)cc2)Oc2c(NS(=O)(=O)c3cccs3)cccc2C1=O	11	.	.	.	2
O=C(CC(SCCO)c1ccc2c(c1)OCO2)c1cccs1 (stereo not given)	24	88*	42*	4	84*
CNC[C@H]1OCCCC[C@H](C)Oc2ccc(NS(=O)(=O)c3ccccc3)cc2C(=O)N([C@H](C)CO)C[C@@H]1C	15	.	.	.	-6
CNc1ncc(C(=O)c2ccc(Cl)cc2)s1	9	.	.	5	36
Cc1cccc(C)c1NC(=O)C1C(c2ccc3c(c2)OCO3)=Nc2ccccc2N1C(=O)c1ccccc1 (stereo not given)	.	.	-3	.	.
CC(C)c1ccc(-n2nc3ccc(N)cc3n2)cc1	-15	-17	38*	1	-45
CCOC(=O)c1sc(Nc2nc3c(OC)cccc3s2)nc1C	106*	1	.	5	67*
COc1cc(OC)c(C2CC(=O)N3CN(c4ccc(C)cc4)CSC3=C2C#N)cc1OC (stereo not given)	0	56	38*	4	36
COc1ccc(NC(=O)Nc2ccc3c(c2)[C@H]2C[C@@H](CC(=O)N4CCCCC4)O[C@H](CO)[C@H]2O3)cc1	4	.	.	.	5
CCC(=O)N[C@@H]1CC[C@@H](CCn2cc(CN(C)C)nn2)O[C@H]1CO	-4	.	.	.	-4
CC(C)NC(=O)Nc1cccc2c1O[C@H](CN(C)C(=O)Nc1cccc3ccccc13)[C@@H](C)CN([C@H](C)CO)C2=O	7	.	.	.	-4
Cc1ccc(S(=O)(=O)N[C@H]2C=C[C@@H](CC(=O)NCCN3CCCCC3)O[C@@H]2CO)cc1	6	.	.	.	1
COc1ccc(CCN(Cc2ccccn2)C(=S)Nc2cccc(C)c2)cc1OC	8	6	45*	2	-3
SMILES	C2C12 statin	MITF act	Wnt act	GAA850 FXN act	esBAF inh
Cc1ccc2[nH]c(C(=O)N3CCCCC3)cc2c1	-1	44	13	2	58*
COc1ccc(S(=O)(=O)Nc2ccccc2OC)cc1NC(=O)c1cc2ccccc2oc1=O	.	90*	.	6	.
COc1ccccc1N1CCN(/N=C/c2ccc(O)c(O)c2)CC1	.	.	21	.	.
CC(C)NC(=O)N[C@H]1C=C[C@H](CC(=O)N2CCCCC2)O[C@@H]1CO	-3	.	.	.	-1
O=C(C[C@@H]1C[C@H]2c3cc(NC(=O)NC4CCCCC4)ccc3O[C@H]2[C@H](CO)O1)NCC1CC1	2	.	.	.	-2
CCCN(C)C[C@H]1Oc2cc(C#C[C@@H](C)O)ccc2S(=O)(=O)N([C@H](C)CO)C[C@H]1C	-24	.	.	.	3
COc1ccc(CC(=O)NC(CC(=O)O)c2cccc([N+](=O)[O-])c2)cc1 (stereo not given)	122*	-1	-1	0	-7
COc1ccccc1C1=NOC(C)(c2sc(-c3ccc(Cl)cc3)nc2C)C1 (stereo not given)	5	37	2	1	43*
Cc1ccccc1NC(=O)Nc1ccc(C(F)(F)F)cc1	.	38	38*	1	.
CCOC(CCNC(=O)c1cn(C)c(=O)c2c1c1ccccc1n2C)OCC	-6	6	2	0	11
Cc1ccc(Cn2cc(/C=N/Nc3ccc([N+](=O)[O-])cn3)c3ccccc32)cc1	8	14	-2	3	45*
Cc1cc(NC(=O)c2ccc(Cl)c(S(=O)(=O)N3CCOCC3)c2)no1	128*	-3	-1	-1	-2
Cc1ccc(C(=O)Nc2cc3c(oc2=O)CCCC3=O)cc1	.	.	34*	4	.
O=C(CSC(=S)N1CCSCC1)c1ccccc1	.	57	22	5	.
Cc1cccc(-n2ncc3c(NCCCn4ccnc4)ncnc32)c1	-23	.	-3	3	49*
Cc1ccnc(NC(=O)Nc2ccc(Br)cc2Cl)c1	.	17	39*	5	.
O=C(c1ccccc1)c1cnc(Nc2ccccc2Cl)s1	-4	98*	.	7	55*
Cc1cc(NC(=O)COC(=O)C2CCN(S(=O)(=O)c3c(Cl)cccc3Cl)CC2)no1	109*	3	-3	1	-5
O=c1[nH]c(-c2ccc(O)cc2)nc2scc(-c3cccs3)c12	-18	114*	-3	6	61*
CCCSc1nc2cc(S(=O)(=O)N3CCOCC3)ccc2n1CC	.	4	-2	2	.
COc1ccc(-c2ccc3oc(-c4ccsc4)cc(=O)c3c2)cc1F	3	50	7	0	45*
COc1ccc(CCNC(=O)C(C)SCc2ccccc2)cc1 (stereo not given)	-10	14	1	1	5
CCCc1nnc(-c2ccc(OC)cc2)o1	.	18	0	1	.
CCCCCN1CC(O)=C(c2nc3ccccc3[nH]2)C1=N	.	52	7	5	.
Cc1c(C(=O)OCC(C)(C)CN(C)C)oc2ccccc12	95*	32	-3	4	29
SMILES	C2C12 statin	MITF act	Wnt act	GAA850 FXN act	esBAF inh
CCCNC(=O)N(C)C[C@@H]1Oc2ncc(Br)cc2C(=O)N([C@H](C)CO)C[C@H]1C	3	.	.	.	-1
C[C@H]1CN([C@@H](C)CO)C(=O)c2cc(-c3ccc(F)cc3)cnc2O[C@H]1CN(C)C(=O)c1ccncc1	2	.	.	.	.
C[C@@H]1CN([C@H](C)CO)C(=O)c2cc(/C=C/c3ccccc3)cnc2O[C@@H]1CN(C)S(=O)(=O)c1cn(C)cn1	14	.	.	.	-4
CC(=O)c1cccc(NC(=O)Cn2cnc(S(=O)(=O)N3CCCCC3)c2)c1	7	-1	0	-1	-3
COc1ccc2c(c1)O/C(=C\c1sccc1C)C2=O	-5	38	.	3	42*
O=C(/C=C/c1ccccc1)Nc1cccnc1Oc1ccccc1F	94*	20	-4	4	31
